Data as given in PubChem BioAssay (Tox21).
Records with an inconclusive call do not appear. A call without a number means that no potency is given here. Active and inactive are the calls of the source. Unless noted, the call rests on the fitted dose curve; in most records, active means well fitted activation curve with a large enough effect in the repeat runs; inconclusive means weak or mixed curves; inactive means no such curve, though single readings can be large or run the other way.
Further: nearly all actives have a fitted effect of over 15% in size.
Potency means the concentration at half of the fitted maximal effect.

Assay: qHTS assay for small molecule agonists of the p53 signaling pathway (AID 651631; calls by dose curve)
Conditions: HCT-116 p53RE-bla reporter, beta-lactamase FRET ratio, 16 h; series mostly up to 73.3 µM
Procedure, shortened: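 Agonist mode screen using a stably integrated beta-lactamase gene under p53 response elements in HCT-116 cells. Compound exposure lasts 16 h at 37 °C; fluorescence intensity is measured following 2 h FRET substrate loading.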
For `NCCCN1CCN(CCCN)CC1`, the Potency was “inactive”. In the case of `CCCOCCC`, the Potency is reported as “inactive”. In the case of `CCCCNC(=S)NCCCC`, the Potency is reported as “inactive”. In the case of `OCCN(CCO)CCN(CCO)CCO`, the Potency is reported as “inactive”. In the case of `CC(C)C1=CC2=CC[C@@H]3[C@](C)(CCC[C@@]3(C)C(=O)O)[C@H]2CC1`, the Potency is reported as “inactive”. In the case of `NC/C=C/C(=O)O`, the Potency is reported as “inactive”. For `COc1ccccc1N1CCN(CCCNc2cc(=O)n(C)c(=O)n2C)CC1`, the Potency was “inactive”. In the case of `CCN1CC(CCN2CCOCC2)C(c2ccccc2)(c2ccccc2)C1=O` (stereo not given), the Potency is reported as “inactive”. For `C[C@@H]1CN(c2c(F)c(N)c3c(=O)c(C(=O)O)cn(C4CC4)c3c2F)C[C@H](C)N1`, the Potency was “inactive”. With `CCOC(=O)c1ccccc1O` the Potency was “inactive”. With `CC(=O)N[C@@H](CC(C)C)C(=O)O` the Potency was “inactive”. For `CC(C)CC(=O)OCc1ccccc1`, the Potency was “inactive”. In the case of `CC/C=C\CCOC(=O)CCCCC`, the Potency is reported as “inactive”. With `Cc1ccc(C=O)s1` the Potency was “inactive”. In the case of `FC(F)(F)C(Cl)(Cl)Cl`, the Potency is reported as “inactive”. With `CN(C)Cc1ccccc1` the Potency was “inactive”. In the case of `CC(C)c1ccccc1`, the Potency is reported as “inactive”. For `O=Cc1ccc(F)c(Br)c1`, the Potency was “inactive”. With `CCOC(=O)C(Br)c1ccccc1` (stereo not given) the Potency was “inactive”. For `CCCC1CCC(=O)O1` (stereo not given), the Potency was “inactive”. For `CN1CCN(c2c(F)cc3c(=O)c(C(=O)O)cn4c3c2SCC4)CC1`, the Potency was “inactive”. For `O=c1[nH]cnc2c1ncn2[C@@H]1O[C@H](CO)[C@@H](O)[C@H]1O`, the Potency was “inactive”. With `CCOC(=O)[C@H](CCc1ccccc1)N[C@@H](C)C(=O)N1Cc2cc(OC)c(OC)cc2C[C@H]1C(=O)O` the Potency was “inactive”. With `CC(C)C(=O)OC/C=C/c1ccccc1` the Potency was “inactive”. For `COc1nc(C)nc(NC(=O)NS(=O)(=O)c2ccccc2OCCCl)n1`, the Potency was “inactive”. For `FC(F)(F)c1ccccc1`, the Potency was “inactive”. In the case of `Cc1c(C(=O)NCCO)[n+](=O)c2ccccc2n1[O-]`, the Potency is reported as “inactive”. With `CCCCc1ccc2nc(NC(=O)OC)[nH]c2c1` the Potency was 50.7 nM (active). For `NC(=O)Cc1cccc(C(=O)c2ccccc2)c1N`, the Potency was “inactive”. With `Nc1cccc(S(=O)(=O)O)c1` the Potency was “inactive”. In the case of `COC(=O)c1ccc(OC)cc1`, the Potency is reported as “inactive”. For `COc1cc(C)ccc1C(C)C`, the Potency was “inactive”. For `C=Cc1ccccc1`, the Potency was “inactive”. In the case of `Cc1cc(S(=O)(=O)O)c(N)cc1Cl`, the Potency is reported as “inactive”. In the case of `O=C(O)c1cccc(Cl)c1Cl`, the Potency is reported as “inactive”.

Assay: qHTS assay for small molecules that induce genotoxicity in human embryonic kidney cells expressing luciferase-tagged ATAD5 (AID 651632)
Conditions: HEK293T ATAD5-luciferase induction, 16 h; series mostly up to 83.3 µM
Procedure, shortened: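 DMSO vehicle served as the control. HEK293T reporter cells, 16 hr at 37C, then 30 min Amplite at room temperature; ATAD5 induction is measured as luciferase activity.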
For `NCCCN1CCN(CCCN)CC1`, the Potency was “inactive”. In the case of `CCCOCCC`, the Potency is reported as “inactive”. With `CCCCNC(=S)NCCCC` the Potency was “inactive”. For `OCCN(CCO)CCN(CCO)CCO`, the Potency was “inactive”. For `CC(C)C1=CC2=CC[C@@H]3[C@](C)(CCC[C@@]3(C)C(=O)O)[C@H]2CC1`, the Potency was “inactive”. With `NC/C=C/C(=O)O` the Potency was “inactive”. With `COc1ccccc1N1CCN(CCCNc2cc(=O)n(C)c(=O)n2C)CC1` the Potency was “inactive”. For `CCN1CC(CCN2CCOCC2)C(c2ccccc2)(c2ccccc2)C1=O` (stereo not given), the Potency was “inactive”. In the case of `C[C@@H]1CN(c2c(F)c(N)c3c(=O)c(C(=O)O)cn(C4CC4)c3c2F)C[C@H](C)N1`, the Potency is reported as “inactive”. In the case of `CCOC(=O)c1ccccc1O`, the Potency is reported as “inactive”. In the case of `CC(=O)N[C@@H](CC(C)C)C(=O)O`, the Potency is reported as “inactive”. With `CC(C)CC(=O)OCc1ccccc1` the Potency was “inactive”. For `CC/C=C\CCOC(=O)CCCCC`, the Potency was “inactive”. With `Cc1ccc(C=O)s1` the Potency was “inactive”. In the case of `FC(F)(F)C(Cl)(Cl)Cl`, the Potency is reported as “inactive”. In the case of `CN(C)Cc1ccccc1`, the Potency is reported as “inactive”. For `CC(C)c1ccccc1`, the Potency was “inactive”. For `O=Cc1ccc(F)c(Br)c1`, the Potency was “inactive”. With `CCOC(=O)C(Br)c1ccccc1` (stereo not given) the Potency was “inactive”. In the case of `CCCC1CCC(=O)O1` (stereo not given), the Potency is reported as “inactive”. In the case of `CN1CCN(c2c(F)cc3c(=O)c(C(=O)O)cn4c3c2SCC4)CC1`, the Potency is reported as “inactive”. In the case of `O=c1[nH]cnc2c1ncn2[C@@H]1O[C@H](CO)[C@@H](O)[C@H]1O`, the Potency is reported as “inactive”. In the case of `CCOC(=O)[C@H](CCc1ccccc1)N[C@@H](C)C(=O)N1Cc2cc(OC)c(OC)cc2C[C@H]1C(=O)O`, the Potency is reported as “inactive”. With `CC(C)C(=O)OC/C=C/c1ccccc1` the Potency was “inactive”. For `COc1nc(C)nc(NC(=O)NS(=O)(=O)c2ccccc2OCCCl)n1`, the Potency was “inactive”. In the case of `FC(F)(F)c1ccccc1`, the Potency is reported as “inactive”. With `Cc1c(C(=O)NCCO)[n+](=O)c2ccccc2n1[O-]` the Potency was “inactive”. In the case of `CCCCc1ccc2nc(NC(=O)OC)[nH]c2c1`, the Potency is reported as 804 nM (active). With `NC(=O)Cc1cccc(C(=O)c2ccccc2)c1N` the Potency was “inactive”. In the case of `Nc1cccc(S(=O)(=O)O)c1`, the Potency is reported as “inactive”. For `COC(=O)c1ccc(OC)cc1`, the Potency was “inactive”. With `COc1cc(C)ccc1C(C)C` the Potency was “inactive”. For `C=Cc1ccccc1`, the Potency was “inactive”. With `Cc1cc(S(=O)(=O)O)c(N)cc1Cl` the Potency was “inactive”. With `O=C(O)c1cccc(Cl)c1Cl` the Potency was “inactive”.
